Consider 25 compounds from PubChem BioAssay AID651702 (NMMLSC, 2012).

Among all 360,000 compounds or so, about 2,400 (0.67%) were called active. Shown is part of a subset that was picked to be rich in actives. Values without a mark were called inactive.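 How the source made its calls: active means inhibition above about 55% (limit read from the data); inconclusive means no clear call, values can overlap the other calls; inactive means the rest.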

The nature of this assay: LAMP-1 surface exposure blockers, TALL-104 cells – cell-based, flow cytometry, MLPCN library, primary screen (AID 651702). The note with it: TALL-104 LAMP-1 surface exposure, at 10 µM, hits give high values, cells stimulated with thapsigargin and PMA.
Consider `NS(=O)(=O)c1ccc(CCNC(=O)CCCn2c(SCC(=O)N3CCCC3)nc3ccsc3c2=O)cc1`, for which the inhibition was -2.5%.
With `Cc1cc(NC(=O)CSc2ncc(C(F)(F)F)cc2Cl)no1`, the inhibition was 5.6%.
Regarding `Cc1c(C(C)(C)O)[nH]c2ccc(C#N)cc12`, the inhibition is 2.3%.
For `C=CCn1c(SCC(=O)Nc2ccc(NC(C)=O)cc2)nc2sc(C)c(C)c2c1=O`, the inhibition is -3.1%.
Take `Cn1c(SCc2nc3ccccc3s2)nnc1-c1ccc2c(c1)OCO2`: the inhibition is -6.5%.
In the case of `CCOc1ccc(OCC)c(NC(=O)CSc2nnc(Cn3cnc4ccccc43)n2C)c1` it was 0.1%; in that of `CCc1ccc(NC(=O)CS(=O)CC(=O)NCCCc2ccccc2)cc1` (stereo not given), -1.4%; in that of `C/C=C/c1ccc(OCC(O)CN2CCCCCCC2)c(OC)c1` (stereo not given), -1%.
Turning to `O=C(/C=C/Sc1ncn[nH]1)c1ccc(Cl)cc1`, the inhibition was 69% (active).
On to `CC(=O)N1CCc2cc(S(=O)(=O)Nc3ccccc3N3CCN(C)CC3)ccc21`, for which the inhibition is 3.6%.
`CSc1nc2nc(-c3cccc(C(F)(F)F)c3)ccn2n1`: the inhibition was -1.7%.
For `Cc1ccc(S(=O)(=O)NCCSC(C)(C)C)cc1`, the inhibition is 11%.
In the case of `CCCCC[C@H](C)N1C[C@@H](COCc2ccccc2)Oc2cc(N3CCC[C@@H]3CO)ccc2S1(=O)=O` it was 0.2%; in that of `CCCCCNC(=O)C(c1ccc(OC)cc1)n1c(=O)c(-c2ccccc2)nc2ccccc21` (stereo not given), 5.5%; in that of `COc1cccc(OC)c1C(=O)N1CCN(Cc2ccccc2F)CC1`, 0.4%.
As to `CC(=O)N1C[C@@H](CO)[C@@H](N(C)C(=O)c2ccco2)C[C@H]1c1ccccc1`, the inhibition is -2%.
With `Cc1cccc(Nc2nnc(SCC(=O)c3c(N)n(C4CC4)c(=O)[nH]c3=O)s2)c1C`, the inhibition is 0.1%.
Turning to `CC(O)CN(Cc1ccc(Cl)cc1)CC(C)O` (stereo not given), the inhibition is 0.5%.
Regarding `O=C(Nc1ccccc1)c1ccccc1Br`, the inhibition is -1.5%.
The figure for `O=C(COc1ccc(Cl)cc1)N1CCN(c2cccc(C(F)(F)F)c2)CC1` is 58.7% (active); for `CSCC(NS(=O)(=O)c1ccc(C)cc1)C(=O)O` (stereo not given) it is 1.8%.
Consider `Cc1cc2oc(=O)cc(CN(C)Cc3ccc(OC(F)F)cc3)c2cc1Cl`, for which the inhibition was 76.8% (active).
For `COc1ccc(CC(N)c2csc(NC(=O)NC(c3ccccc3)c3ccccc3)n2)cc1` (stereo not given), the inhibition was 11.2%.
In the case of `Nc1c(C(=O)c2cccs2)sc2nsc(SCCN3CCCCC3)c12` it was 94.6% (active).
Turning to `COc1ccc(Br)cc1CN(C)CC(=O)Nc1cc([N+](=O)[O-])ccc1OC`, the inhibition is 0.6%.
